Values joined by “and” are separate entries in the source; they are usually repeats but may differ in a detail not shown here. Identical values can stand only once. Results filed as inconclusive are left out. Active and inactive are the calls of the source. Unless noted, the call rests on the fitted dose curve; in most records, active means well fitted curve in the direction sought with a large enough effect; inconclusive means small, poorly fitted or top-dose-only effect, or another doubt; inactive means no such curve, though single readings can be large; an effect the other way counts as inactive or inconclusive.
Tests used:
[1] = target: Calcium and integrin-binding protein 1 (Homo sapiens) (UniProt Q99828); test: Primary qHTS for Identification of Calcium Integrin Binding Protein 1 (CIB1) Competitor (AID 1508620);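 further: GST tagged CIB1 binding a fluorescein labelled alphaIIb integrin peptide tracer; top concentration of the series differs between compounds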
Method in brief: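 Fluorescence polarization competition: GST-tagged CIB1 (1 uM final) preincubated with compound 15 min at room temperature, then FITC-labelled alphaIIb peptide (100 nM final) added. After 15 min at room temperature, polarization read at Ex 480/Em 540.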

[2] = target: Cytochrome P450 2D6 (Homo sapiens) (UniProt P10635); test: Cytochrome P450 family 2 subfamily D member 6 (CYP2D6) small molecule antagonists: luciferase biochemical (cell-free) qHTS assay (AID 1645840; active means well fitted curve in the direction sought with a large enough effect in the repeat runs; an effect the other way counts as inactive or inconclusive; further: nearly all actives have a fitted effect of over 55% in size; further: potency means the concentration at half of the fitted maximal effect)
Method in brief: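 P450-Glo luminescent screen: recombinant CYP2D6 enzyme–proluciferin substrate mix preincubated with compound 10 min at room temperature, then NADPH regeneration added for 1 h at room temperature. Detection reagent added for 20 min; luciferin light read as relative luminescence units.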

[3] = Primary qHTS for inhibitors of nuclear receptor binding SET domain protein 2 (NSD2) in an isogenic RCH-ACV NSD2 p.E1099K mutant (9B) (AID 1645876); further: nearly all actives have a fitted effect of over 70% in size; further: potency means the concentration at half of the fitted maximal effect
[4] = Primary qHTS for inhibitors of nuclear receptor binding SET domain protein 2 (NSD2) in an RCH-ACV wild type WT cells (2C) (AID 1645877); further: nearly all actives have a fitted effect of over 70% in size; further: potency means the concentration at half of the fitted maximal effect
[5] = target: Cytochrome P450 2C9 (Homo sapiens) (UniProt P11712); test: Cytochrome P450 family 2 subfamily C member 9 (CYP2C9) small molecule antagonists: luciferase biochemical (cell-free) qHTS assay (AID 1645842; active means well fitted curve in the direction sought with a large enough effect in the repeat runs; an effect the other way counts as inactive or inconclusive; further: nearly all actives have a fitted effect of over 55% in size; further: potency means the concentration at half of the fitted maximal effect)
Method in brief: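 Luminescence, after 20 min with luciferin detection reagent, reflected CYP2C9 turnover during a 1 h NADPH-driven reaction at 37C. Enzyme-substrate mix contained 0.4% bovine serum albumin and was preincubated with compound 10 min at room temperature.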

[6] = target: Cytochrome P450 3A4 (Homo sapiens) (UniProt P08684); test: Cytochrome P450 family 3 subfamily A member 4 (CYP3A4) small molecule antagonists: luciferase qHTS assay (AID 1645841; active means well fitted curve in the direction sought with a large enough effect in the repeat runs; an effect the other way counts as inactive or inconclusive; further: nearly all actives have a fitted effect of over 45% in size)
Method in brief: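 P450-Glo CYP3A4 enzyme with proluciferin substrate preincubated 10 min with compound at room temperature, then NADPH regeneration 1 h. Luciferin detection reagent added for 20 min; luminescence recorded. Ketoconazole positive control.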

Sequence of Calcium and integrin-binding protein 1 (Homo sapiens) (Q99828 whole entry, looked up): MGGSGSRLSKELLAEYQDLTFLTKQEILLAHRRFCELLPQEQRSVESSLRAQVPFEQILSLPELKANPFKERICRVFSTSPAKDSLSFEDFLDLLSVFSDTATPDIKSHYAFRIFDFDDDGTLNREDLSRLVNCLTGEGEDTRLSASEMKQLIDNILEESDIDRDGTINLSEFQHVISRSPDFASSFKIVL
Sequence of Cytochrome P450 2D6 (Homo sapiens) (P10635 whole entry, looked up): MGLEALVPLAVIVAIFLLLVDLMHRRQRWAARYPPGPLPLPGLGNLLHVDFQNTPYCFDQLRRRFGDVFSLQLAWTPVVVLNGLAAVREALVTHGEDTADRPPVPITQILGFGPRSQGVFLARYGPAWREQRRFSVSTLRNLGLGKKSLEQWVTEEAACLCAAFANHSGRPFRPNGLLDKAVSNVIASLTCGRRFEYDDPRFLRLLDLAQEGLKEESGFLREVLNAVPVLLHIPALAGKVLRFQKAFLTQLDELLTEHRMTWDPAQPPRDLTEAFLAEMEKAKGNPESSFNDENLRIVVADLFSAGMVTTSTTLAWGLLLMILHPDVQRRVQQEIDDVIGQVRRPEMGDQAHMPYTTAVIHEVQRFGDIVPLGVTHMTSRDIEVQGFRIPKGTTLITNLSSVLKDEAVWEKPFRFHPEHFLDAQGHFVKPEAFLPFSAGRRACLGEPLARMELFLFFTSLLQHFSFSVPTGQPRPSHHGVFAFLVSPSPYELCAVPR
Sequence of Cytochrome P450 2C9 (Homo sapiens) (P11712 whole entry, looked up): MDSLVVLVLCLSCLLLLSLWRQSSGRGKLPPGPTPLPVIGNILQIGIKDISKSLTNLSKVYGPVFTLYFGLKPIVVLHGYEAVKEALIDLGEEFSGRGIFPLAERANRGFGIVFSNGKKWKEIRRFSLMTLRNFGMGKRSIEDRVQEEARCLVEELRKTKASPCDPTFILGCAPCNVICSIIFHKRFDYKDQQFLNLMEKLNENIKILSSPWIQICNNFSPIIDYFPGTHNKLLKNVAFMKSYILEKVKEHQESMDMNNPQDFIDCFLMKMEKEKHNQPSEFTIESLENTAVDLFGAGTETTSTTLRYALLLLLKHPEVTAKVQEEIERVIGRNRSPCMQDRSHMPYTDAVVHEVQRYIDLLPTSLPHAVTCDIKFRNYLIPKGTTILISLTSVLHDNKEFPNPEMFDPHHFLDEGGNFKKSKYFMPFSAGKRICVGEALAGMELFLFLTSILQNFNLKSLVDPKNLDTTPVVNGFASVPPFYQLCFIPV
Sequence of Cytochrome P450 3A4 (Homo sapiens) (P08684 whole entry, looked up): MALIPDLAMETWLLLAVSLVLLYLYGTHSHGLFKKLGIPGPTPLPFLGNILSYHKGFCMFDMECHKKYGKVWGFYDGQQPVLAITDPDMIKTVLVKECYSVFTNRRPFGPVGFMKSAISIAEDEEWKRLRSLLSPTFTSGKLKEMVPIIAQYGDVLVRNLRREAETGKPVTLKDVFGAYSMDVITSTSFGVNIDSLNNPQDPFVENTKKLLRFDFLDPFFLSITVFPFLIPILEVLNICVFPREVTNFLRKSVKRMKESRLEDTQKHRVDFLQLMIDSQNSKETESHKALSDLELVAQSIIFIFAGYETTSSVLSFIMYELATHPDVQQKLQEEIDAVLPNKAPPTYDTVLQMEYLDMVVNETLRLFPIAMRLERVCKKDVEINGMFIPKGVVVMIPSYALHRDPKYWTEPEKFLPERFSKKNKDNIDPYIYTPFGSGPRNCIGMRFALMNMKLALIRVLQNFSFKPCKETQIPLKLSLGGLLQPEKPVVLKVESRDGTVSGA

Structure (SMILES)	Potency [1]	Potency [2]	Potency [3]	Potency [4]	Potency [5]	Potency [6]
COC(C)(C)CCn1nc(Nc2c(C)cccc2C)c2cnc(Nc3ccc(OCCN4CCCC4)c(F)c3)nc21	inactive	15.1 µM (active)	103 nM (active) and 263 nM (active)	163 nM (active) and 468 nM (active)		
NC(=O)c1cnc(N[C@@H]2CCCC[C@H]2N)nc1Nc1cccc(-n2nccn2)c1	inactive	19 µM (active)	0.649 µM (active)	0.459 µM (active)		
Cc1cn2cc(C(=O)N(C)CCO)cc(NC3CCOc4cccc(C)c43)c2n1 (stereo not drawn)	inactive	inactive	inactive	inactive		
O=c1ccc2ccc(OCCCCN3CCN(c4cccc5sccc45)CC3)cc2[nH]1	inactive	1.34 µM (active)	14.5 µM (active)	16.3 µM (active)		
O=C(Nc1ccccc1Cl)c1cnc2ccc(C3CCNCC3)cn12	inactive	inactive	1.29 µM (active)	2.3 µM (active)		
CC(C)C[C@@H](C(=O)N[C@@H](Cc1ccc(OCc2ccccc2)cc1)C(=O)NC(C)(C)C)N(C)Cc1ccc(C(C)(C)C)cc1	inactive	inactive	inactive	inactive		
CC(=O)Nc1nc(C)c(-c2nc(N3CCCC(O)C3)no2)s1 (stereo not drawn)	inactive	4.25 µM (active)	0.916 µM (active)	1.15 µM (active)		
C[C@H]1[C@H](/C=C/c2ccc(-c3ccccc3C#N)cn2)[C@@H]2[C@@H](C)OC(=O)[C@@H]2C[C@@H]1C	inactive	inactive	14.5 µM (active)	10.3 µM (active)		
Cn1cc(-c2cnn3c(N)c(Br)c([C@@H]4CCCNC4)nc23)cn1	inactive	10.7 µM (active)	1.15 µM (active) and 3.72 µM (active)	1.15 µM (active) and 4.17 µM (active)		
CC[N+]1(C/C2=C/CCCCCC2)CCC(NC(=O)C2c3cc(Cl)ccc3Oc3ccc(Cl)cc32)CC1 (stereo not drawn)	inactive	0.425 µM (active)	23 µM (active)	18.3 µM (active)		
CN(C)C(=O)COC(=O)c1cc(-c2ccc(C3CCNCC3)cc2)c2ccc(-c3ccc(C(F)(F)F)cc3)cc2c1	inactive	10.7 µM (active)	4.59 µM (active)	4.59 µM (active)		
CN1CCN(c2ccc(OC(F)(F)F)c(Nc3ncc4c(n3)-c3c(c(C(N)=O)nn3CCO)CC4)c2)CC1	inactive	inactive	57.8 nM (active) and 118 nM (active)	72.8 nM (active) and 132 nM (active)		
Cc1c(C2=CCN(C(=O)N(C)C(C)C)CC2)nnn1-c1cccnc1F	inactive	inactive	inactive	inactive		
CN1CCN(S(=O)(=O)c2ccc(-c3cnc(N)c(C(=O)Nc4cccnc4)n3)cc2)CC1	inactive	inactive	0.317 µM (active)	0.317 µM (active)		
O=c1cc(OCc2ccc(F)cc2)ccn1-c1ccc(OCCN2CCCC2)cc1	inactive	16.9 µM (active)	23 µM (active)	8.17 µM (active)		
O=S(=O)(NCc1cccc2ccccc12)c1cc(Cl)c(Oc2cccc(N3CCNCC3)c2)s1	inactive	8.49 µM (active)	7.28 µM (active)	5.78 µM (active)		
COc1cc2c(cc1OCCCN1CCCC1)N=C(N)C21CCC1	inactive	23.9 µM (active)	inactive	inactive		
CCC[C@H](N[C@H]1CCc2cc(F)cc(F)c2C1)C(=O)Nc1cn(C(C)(C)CNCC(C)(C)C)cn1	inactive	inactive	16.3 µM (active) and 13.2 µM (active)	13.2 µM (active)		
CC(C)S(=O)(=O)Nc1ccc(F)c(C(=O)c2c[nH]c3ncc(-c4cccnc4)cc23)c1F	inactive	5.35 µM (active)	4.09 µM (active)	4.59 µM (active)		
O=C(Nc1cccc([N+](=O)[O-])c1)c1cccc(S(=O)(=O)N2CCCCCC2)c1	inactive				6.01 µM (active)	
CCN1CCC[C@@H]1CNC(=O)c1ccc2c(c1)NC(=O)c1cccc(C)c1S2	inactive				inactive	inactive
CCCOc1ccc(S(=O)(=O)N2CCN(CCO)CC2)cc1-c1nc2c(CCC)cn(CC)c2c(=O)[nH]1	inactive				5.35 µM (active)	
Cc1noc(-c2ccc(-c3ccc(CC(=O)O)cc3)cc2)c1NC(=O)O[C@H](C)c1ccccc1Cl	inactive				3.01 µM (active)	
CN1CCN(C(=O)CN[C@@H]2C[C@H]2c2ccc(OCc3ccccc3)cc2)CC1	inactive	10.7 µM (active)		20.5 µM (active)		

Source: PubChem BioAssay (NCATS)
